Experimental data from PubChem BioAssay (EPA / NIEHS).
Values joined by “and” are separate entries in the source; they are usually repeats but may differ in a detail not shown here. Equal entries are not always repeated. Active and inactive are the calls of the source. Rule for the calls: active = hit-call score of the fitted dose curve at least 0.9, where 1 is the maximum; inactive = score below 0.9.

What follows are compounds tested on Collagen IV, COL4A1 (gene 1282) (assay: BSK_MyoF_CollagenIV: BioMAP Diversity Plus: MyoF Assay for Collagen IV Biomarker Activity (AID 2284247)). Details: primary human lung fibroblasts.
Experimental: BSK_MyoF is a cell-based, multiplexed-readout assay that uses lung fibroblasts, […], with measurements taken at 24 hours after chemical dosing in a microplate: 96-well plate.BSK_MyoF_CollagenIV is an assay component measured in the BSK_MyoF assay. It measures Collagen IV antibody related to regulation of gene expression using ELISA technology.Data from the assay component BSK_MyoF_CollagenIV was analyzed at the endpoint, BSK_MyoF_CollagenIV, in the positive analysis fitting direction relative to DMSO as the negative control and baseline of activity. Using a type of binding reporter, gain or loss-of-signal activity can be used to understand protein changes. To generalize the intended target to other relatable targets, this assay endpoint is annotated to the 'cell adhesion molecules' intended target family, where the subfamily is 'collagen'.
The levels of cell surface (or secreted, indicated by the prefix "s") biomarker endpoints were measured by ELISA. Overt cytotoxicity to cells in confluent adherent cultures (all systems other than the BT system) was assessed by measuring total protein levels using sulforhodamine B (SRB) staining in parallel cultures at the time of biomarker measurements, indicated as SRB endpoints. For proliferation assays for adherent cell types, individual cell types are cultured at sub-confluence and relative cell numbers quantified by SRB staining at time points optimized for each system (48 h: 3C and CASM3C systems; 72 h: BT and HDF3CGF systems; 96 h: SAg system). SRB was performed by staining cells with 0.1% SRB after fixation with 10% TCA and reading wells at 560 nm.Viability and proliferation of PBMC (T cells) was quantified by Alamar Blue reduction for the SAg and BT systems. For PBMC viability (referred to as PBMC Cytotoxicity within the assay endpoint names), cells were plated (75,000/well in a 96-well plate) and then chemical samples added for 1 h before addition of activators, SEB and TSST-1 (20 ng/mL final concentration each). Cells were incubated for 90 h. Then, Alamar Blue (20 uL/well) (Invitrogen, Cat DAL1100) was added for 6 h, and the plates were read with a fluorescence microplate reader at 546/580 nm (excitation/emission). For PBMC proliferation, cells were plated and activated as above but incubated for only 16 h prior to addition of Alamar Blue. Plates were read after 6 h.

SMILES	outcome	AC50
Cc1cccc(O)c1C	inactive	
NCC(F)(F)C(F)(F)C(F)(F)C(F)(F)F	inactive	
OC(O)(C(F)C(O)(O)C(F)(F)F)C(F)(F)F	inactive	
O=S(=O)(O)CCC(F)(F)C(F)(F)C(F)(F)C(F)(F)C(F)(F)C(F)(F)F	inactive	
FC(F)C(F)(F)COCC1CO1 (stereo not drawn)	inactive	
FC(F)=C(F)C(F)(F)C(F)(F)C(F)(F)C(F)(F)C(F)(F)C(F)(F)F	inactive	
OCCC(F)(F)C(F)(F)C(F)(F)C(F)(F)F	inactive	
OCc1c[nH]c2ccccc12	inactive	
FC(F)(F)COC(OCC(F)(F)F)OCC(F)(F)F	inactive	
FC(F)(F)C(F)(F)C(F)(F)C(F)(F)C(F)(F)C(F)(F)I		51.3 µM (active) and 47.7 µM (active)
C[Si](C)(C)C(F)(F)C(F)(F)C(F)(F)F	inactive	
S=P(N1CC1)(N1CC1)N1CC1	inactive	
O=C(Cl)C(F)(F)C(F)(F)C(F)(F)C(=O)Cl	inactive	
